# According to ChEMBL document CHEMBL3988442, “University of Dundee, Small-Polar-MMV Screening Library” (2021):
# “And” between values parts separate entries of the source, which are not always exact repeats. Equal values may be shown once. For part of these data: Results with a measured potency or affinity are listed apart.
# Tests used:
# Parameters in all cases: scale not given: direction of the effect not stated beside the values
# [1] = target: Protein translocase subunit SecA (Escherichia coli (strain K12)) (UniProt P10408); experiment: Assay to Identify E. coli SecA ATPase Inhibitors; assay type: functional; details: 30 µM
# [2] = target: T1, Ubiquitin-activating enzyme e1, putative (Leishmania donovani (strain BPK282A1)) (UniProt E9BSI1); experiment: Leishmania donovani Ubiquitin Activating Enzyme (LdE1); assay type: functional; details: 30 µM
# T1 sequence (whole entry): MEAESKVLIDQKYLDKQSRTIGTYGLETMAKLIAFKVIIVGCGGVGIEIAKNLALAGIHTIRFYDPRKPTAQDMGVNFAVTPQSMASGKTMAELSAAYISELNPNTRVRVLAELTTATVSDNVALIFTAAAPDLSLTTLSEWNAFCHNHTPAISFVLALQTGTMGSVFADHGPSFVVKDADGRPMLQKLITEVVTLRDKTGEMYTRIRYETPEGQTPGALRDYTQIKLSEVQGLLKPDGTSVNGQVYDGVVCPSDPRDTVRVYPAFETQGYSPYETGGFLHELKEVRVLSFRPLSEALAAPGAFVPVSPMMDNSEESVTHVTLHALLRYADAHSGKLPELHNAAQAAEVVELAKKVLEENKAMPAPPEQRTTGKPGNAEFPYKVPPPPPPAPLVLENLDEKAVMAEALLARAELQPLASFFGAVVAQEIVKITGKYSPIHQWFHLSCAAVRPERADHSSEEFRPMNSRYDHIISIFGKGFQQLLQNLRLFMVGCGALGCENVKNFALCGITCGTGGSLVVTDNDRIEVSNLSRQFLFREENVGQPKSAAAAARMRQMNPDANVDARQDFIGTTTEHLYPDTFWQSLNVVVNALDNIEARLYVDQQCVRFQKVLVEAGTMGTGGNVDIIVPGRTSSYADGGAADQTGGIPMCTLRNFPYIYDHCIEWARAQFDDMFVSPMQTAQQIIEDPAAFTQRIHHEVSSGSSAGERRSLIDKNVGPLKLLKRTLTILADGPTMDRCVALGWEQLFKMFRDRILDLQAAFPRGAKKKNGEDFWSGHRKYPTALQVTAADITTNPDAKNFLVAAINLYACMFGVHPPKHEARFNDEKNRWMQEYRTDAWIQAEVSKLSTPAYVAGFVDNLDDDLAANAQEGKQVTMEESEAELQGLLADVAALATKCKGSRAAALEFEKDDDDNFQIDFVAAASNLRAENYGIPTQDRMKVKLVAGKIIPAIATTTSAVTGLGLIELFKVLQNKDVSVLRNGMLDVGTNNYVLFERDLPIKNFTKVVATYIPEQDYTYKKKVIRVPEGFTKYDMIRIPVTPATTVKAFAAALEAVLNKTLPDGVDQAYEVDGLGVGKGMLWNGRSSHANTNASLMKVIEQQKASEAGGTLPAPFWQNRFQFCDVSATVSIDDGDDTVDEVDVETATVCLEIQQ
# [3] = target: AMP-activated protein kinase, AMPK (Homo sapiens) (UniProt P54646+O43741+P54619+Q9UGJ0+Q9Y478+Q13131+Q9UGI9); experiment: AMP-dependent Kinase enzyme assay. An in vitro enzyme assay that detects ADP turnover that is directly proportional to AMPK activity. This uses naive AMPK that is activated during the assay with MK-8722; assay type: functional; details: 30 µM
# [4] = target: Sialic acid-binding Ig-like lectin 9 (Homo sapiens) (UniProt Q9Y336); experiment: Hs-Siglec9 ALPHAscreen SOP 20170721; details: 10 µM
# [5] = test system: Trypanosoma cruzi; experiment: Trypanosoma cruzi phosphomannomutase and mannose-1-phosphate guanylyltransferase assay; assay type: functional; details: 10 µM
# [6] = target: T2, Arginase-2, mitochondrial (Homo sapiens) (UniProt P78540); experiment: in vitro enzyme assay to detect the production of urea directly proportional to the activity of Arginase II; assay type: functional; further: in the data most compounds retested in dose-response had high values
# T2 sequence (whole entry): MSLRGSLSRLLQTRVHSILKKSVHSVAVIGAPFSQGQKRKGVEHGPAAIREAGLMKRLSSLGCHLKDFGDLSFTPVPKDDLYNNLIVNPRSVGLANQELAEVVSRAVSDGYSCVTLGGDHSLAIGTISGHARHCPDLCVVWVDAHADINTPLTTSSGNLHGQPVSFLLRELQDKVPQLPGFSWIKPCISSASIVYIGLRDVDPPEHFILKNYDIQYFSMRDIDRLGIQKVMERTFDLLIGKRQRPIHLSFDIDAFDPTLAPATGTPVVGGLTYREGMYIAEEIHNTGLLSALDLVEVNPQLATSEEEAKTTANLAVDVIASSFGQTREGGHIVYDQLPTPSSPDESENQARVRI
# [7] = target: T3, Proteasome subunit beta (Trypanosoma cruzi) (UniProt O96673); experiment: Trypanosoma cruzi proteasome chymotrypsin-like activity (TcProtChymo) assay.; further: in the data most compounds retested in dose-response had high values; assay type: functional; details: 9.37 µM
# T3 sequence (whole entry): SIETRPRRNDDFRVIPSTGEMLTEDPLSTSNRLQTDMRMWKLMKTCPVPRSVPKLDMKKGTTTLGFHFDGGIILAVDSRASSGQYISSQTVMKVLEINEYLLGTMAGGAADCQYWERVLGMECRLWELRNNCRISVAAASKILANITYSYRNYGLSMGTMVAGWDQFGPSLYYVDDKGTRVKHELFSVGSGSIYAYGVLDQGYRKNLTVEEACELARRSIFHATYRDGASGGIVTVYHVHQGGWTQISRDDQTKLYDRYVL
# [8] = species on record: Homo sapiens; experiment: To identify inhibition of the IFN signalling (Jak-Stat) pathway via expression of an eGFP reporter gene under the control of an IFN-stimulated response element (ISRE) containing MxA promoter.; assay type: functional; details: 30 µM
# [9] = target: T4, Tyrosyl-tRNA synthetase, putative (Trypanosoma cruzi (strain CL Brener)) (UniProt Q4DSP6); experiment: Trypanosoma cruzi tyrosyl tRNA synthetase (TcYRS) _High Tyrosine SOP; assay type: functional; details: 30 µM; further: in the data most compounds retested in dose-response had high values
# T4 sequence (whole entry): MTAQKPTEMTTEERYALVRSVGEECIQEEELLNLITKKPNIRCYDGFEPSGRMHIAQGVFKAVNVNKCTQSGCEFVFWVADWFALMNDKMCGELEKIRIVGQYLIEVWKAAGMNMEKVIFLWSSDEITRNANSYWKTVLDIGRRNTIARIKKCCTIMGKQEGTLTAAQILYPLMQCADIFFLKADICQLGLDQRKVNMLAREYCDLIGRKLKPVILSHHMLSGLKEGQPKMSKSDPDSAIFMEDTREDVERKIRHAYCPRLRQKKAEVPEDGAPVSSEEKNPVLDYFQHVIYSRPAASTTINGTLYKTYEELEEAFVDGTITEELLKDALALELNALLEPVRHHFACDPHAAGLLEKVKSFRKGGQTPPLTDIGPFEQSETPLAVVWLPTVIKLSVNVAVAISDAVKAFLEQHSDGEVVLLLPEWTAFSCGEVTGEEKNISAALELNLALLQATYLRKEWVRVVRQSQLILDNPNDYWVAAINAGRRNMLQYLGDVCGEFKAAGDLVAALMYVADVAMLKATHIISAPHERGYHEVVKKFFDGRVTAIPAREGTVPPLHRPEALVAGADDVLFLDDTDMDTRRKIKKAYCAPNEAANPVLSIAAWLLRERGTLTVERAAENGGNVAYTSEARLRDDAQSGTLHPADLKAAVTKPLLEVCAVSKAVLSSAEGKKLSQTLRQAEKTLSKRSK
# [10] = target: T4, Tyrosyl-tRNA synthetase, putative (Trypanosoma cruzi (strain CL Brener)); experiment: Trypanosoma cruzi tyrosyl tRNA synthetase (TcYRS) SOP; assay type: functional; details: 30 µM
# [11] = target: Chromo domain-containing protein 1 (Saccharomyces cerevisiae (strain ATCC 204508 / S288c) (Baker's yeast)) (UniProt P32657); experiment: ScCHD-1 Enzyme Inhibition Assay; assay type: functional; details: 30 µM; further: in the data most compounds retested in dose-response had high values
# [12] = test system: N/A; experiment: Trypanosoma cruzi proteasome luciferase counter-screen; assay type: functional; details: 9.37 µM
# Protein translocase subunit SecA (Escherichia coli (strain K12)), sequence (P10408 whole entry): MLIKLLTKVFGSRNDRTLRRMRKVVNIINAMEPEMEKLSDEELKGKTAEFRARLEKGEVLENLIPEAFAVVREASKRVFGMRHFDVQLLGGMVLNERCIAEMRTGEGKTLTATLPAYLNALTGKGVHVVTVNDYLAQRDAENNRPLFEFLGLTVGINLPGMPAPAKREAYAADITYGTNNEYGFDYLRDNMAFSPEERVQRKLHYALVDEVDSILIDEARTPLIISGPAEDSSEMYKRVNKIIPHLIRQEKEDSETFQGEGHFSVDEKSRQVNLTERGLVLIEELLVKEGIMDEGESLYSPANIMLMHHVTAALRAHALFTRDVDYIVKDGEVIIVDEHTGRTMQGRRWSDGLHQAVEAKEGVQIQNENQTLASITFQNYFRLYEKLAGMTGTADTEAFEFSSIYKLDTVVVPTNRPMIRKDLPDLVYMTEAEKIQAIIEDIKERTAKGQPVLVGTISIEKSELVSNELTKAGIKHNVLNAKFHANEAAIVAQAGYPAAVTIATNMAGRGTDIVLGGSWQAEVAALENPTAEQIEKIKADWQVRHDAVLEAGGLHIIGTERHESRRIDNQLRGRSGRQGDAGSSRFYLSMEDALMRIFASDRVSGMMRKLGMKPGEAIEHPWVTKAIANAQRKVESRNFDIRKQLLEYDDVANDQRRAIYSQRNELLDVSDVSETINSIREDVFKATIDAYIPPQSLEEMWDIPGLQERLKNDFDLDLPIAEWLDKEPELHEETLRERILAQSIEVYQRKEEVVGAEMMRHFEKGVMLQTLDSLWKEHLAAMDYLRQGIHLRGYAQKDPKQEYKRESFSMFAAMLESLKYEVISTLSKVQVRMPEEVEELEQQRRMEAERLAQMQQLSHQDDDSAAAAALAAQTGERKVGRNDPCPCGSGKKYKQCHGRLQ
# Chromo domain-containing protein 1 (Saccharomyces cerevisiae (strain ATCC 204508 / S288c) (Baker's yeast)), sequence (P32657 whole entry, the tested form may be a part): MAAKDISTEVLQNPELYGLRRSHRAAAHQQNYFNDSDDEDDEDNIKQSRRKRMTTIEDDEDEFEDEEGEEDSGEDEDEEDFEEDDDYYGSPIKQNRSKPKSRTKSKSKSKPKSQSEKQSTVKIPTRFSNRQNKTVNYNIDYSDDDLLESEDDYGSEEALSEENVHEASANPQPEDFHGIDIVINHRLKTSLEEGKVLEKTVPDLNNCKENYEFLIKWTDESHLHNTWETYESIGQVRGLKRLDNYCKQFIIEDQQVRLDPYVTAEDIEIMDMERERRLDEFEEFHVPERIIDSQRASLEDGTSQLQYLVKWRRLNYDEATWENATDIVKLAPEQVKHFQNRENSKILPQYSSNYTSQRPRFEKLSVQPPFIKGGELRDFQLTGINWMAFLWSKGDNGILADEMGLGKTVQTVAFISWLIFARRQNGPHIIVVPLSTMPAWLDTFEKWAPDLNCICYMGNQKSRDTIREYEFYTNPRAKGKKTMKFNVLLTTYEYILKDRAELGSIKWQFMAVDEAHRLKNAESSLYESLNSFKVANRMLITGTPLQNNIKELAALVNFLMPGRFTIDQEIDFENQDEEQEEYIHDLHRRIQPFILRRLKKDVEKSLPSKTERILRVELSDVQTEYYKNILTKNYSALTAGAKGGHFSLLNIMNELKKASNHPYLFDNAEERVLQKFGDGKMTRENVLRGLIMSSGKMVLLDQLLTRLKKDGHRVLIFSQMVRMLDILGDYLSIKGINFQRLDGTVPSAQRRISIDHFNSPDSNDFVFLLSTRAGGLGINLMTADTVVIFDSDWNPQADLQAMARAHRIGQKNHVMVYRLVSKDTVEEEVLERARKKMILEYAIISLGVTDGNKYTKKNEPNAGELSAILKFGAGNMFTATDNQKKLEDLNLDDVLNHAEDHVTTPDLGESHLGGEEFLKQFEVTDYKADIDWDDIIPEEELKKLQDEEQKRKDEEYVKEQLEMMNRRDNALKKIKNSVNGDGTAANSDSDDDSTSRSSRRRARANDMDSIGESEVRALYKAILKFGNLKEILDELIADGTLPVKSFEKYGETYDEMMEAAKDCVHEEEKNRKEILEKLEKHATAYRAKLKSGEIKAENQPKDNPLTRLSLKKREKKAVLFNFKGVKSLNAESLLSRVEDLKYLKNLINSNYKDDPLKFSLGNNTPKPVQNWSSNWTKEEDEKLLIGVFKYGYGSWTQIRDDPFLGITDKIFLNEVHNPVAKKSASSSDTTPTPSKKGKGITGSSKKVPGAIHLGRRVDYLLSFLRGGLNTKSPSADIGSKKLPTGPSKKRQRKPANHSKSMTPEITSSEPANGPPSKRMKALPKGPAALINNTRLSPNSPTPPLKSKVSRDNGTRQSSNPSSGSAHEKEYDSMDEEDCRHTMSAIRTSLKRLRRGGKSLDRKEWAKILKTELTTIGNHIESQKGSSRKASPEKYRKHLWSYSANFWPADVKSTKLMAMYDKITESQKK
# Sialic acid-binding Ig-like lectin 9 (Homo sapiens), sequence (Q9Y336 whole entry): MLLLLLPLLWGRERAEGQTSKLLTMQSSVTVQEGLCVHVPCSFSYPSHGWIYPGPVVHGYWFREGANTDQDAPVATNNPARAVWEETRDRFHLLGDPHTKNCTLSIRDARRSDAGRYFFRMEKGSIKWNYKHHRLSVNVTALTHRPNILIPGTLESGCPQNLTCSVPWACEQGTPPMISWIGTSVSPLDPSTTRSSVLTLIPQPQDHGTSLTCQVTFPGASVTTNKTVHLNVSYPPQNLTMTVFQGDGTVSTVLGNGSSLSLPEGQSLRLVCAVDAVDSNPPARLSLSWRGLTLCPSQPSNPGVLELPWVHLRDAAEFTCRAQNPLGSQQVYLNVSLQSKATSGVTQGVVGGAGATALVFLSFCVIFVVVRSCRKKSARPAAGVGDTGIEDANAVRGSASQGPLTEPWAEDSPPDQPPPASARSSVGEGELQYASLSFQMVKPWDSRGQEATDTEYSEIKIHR
SMILES,Percent Effect [1] [%],Percent Effect [2] [%],Percent Effect [3] [%],Percent Effect [4] [%],Percent Effect [5] [%],Percent Effect ([6]; 30 µM) [%],Percent Effect ([6]; 33.3 µM) [%],Percent Effect [7],Percent Effect [8] [%],Percent Effect [9] [%],Percent Effect [10] [%],Percent Effect [11] [%],Percent Effect [12]
O=c1[nH]c2c(c(=O)n1C1CCCCC1)CCC2NCCc1ccccc1 (configuration not stated),-2.86,1.33,-8.89,6.39,2.75,1.62,-3.35,2.22%,-14.6,-3.17,0,-3.17,
O=C(c1cn(-c2ccccc2Cl)nn1)N1CCCSCC1,-4.85,16.2,-2.86,38.1,5.57,,3.72,49.8% and 55.2% and 47.1%,0.244,2.15,16.1,-4.55,26.3% and 26%
CN(Cc1cccnc1)C1CC2(CCN(c3ccccn3)CC2)C1,-2.7,13.3,11,-6.68,-5.12,3.78,-1.17,3.26%,27.4,7.45,16.7,-5.79,
COc1ccc(-c2nc(CN3CC(n4nc(C)cc4C)C3)no2)cc1,-4.78,-5.2,0.251,-0.396,-6.79,2.7,17.9,14.5%,15.2,2.15,1.24,1.8,
O=C(CC1CN(Cc2ccccc2)CCO1)Nc1ccccc1F (configuration not stated),-4.53,21.6,-4.08,3.88,2.15,,4.17,64.1% and 65% and 65.1%,4.52,8.91,15.8,-1.97,32.6% and 32.9%
Cc1nn(CCO)c(C)c1CNC1CCC(C)(C)c2ccccc21 (configuration not stated),-3.92,8,-5.82,14.7,7.3,2.7,9.38,9.42%,23.6,1.64,13.6,-6.8,
CC(C)c1n[nH]c(C(=O)Nc2ccncc2)c1Br,-1.59,7.59,60,0.333,-3.31,,4.18,97% and 96.6% and 95.9%,58.2,4.43,8.86,-3.82,81.8% and 83.2%
CC(=O)NC(C)CC(=O)NCc1cccnc1Oc1ccccc1C (configuration not stated),-2.11,9.72,-0.172,-2.33,-1.26,1.62,6.18,11.6%,-9.66,8.42,12.8,-3.08,
O=C1CC(c2ccsc2)c2c(n(C3CCOCC3)[nH]c2=O)N1 (configuration not stated),-5.06,-30.7,-12.7,0.762,2.36,2.7,2.64,16.4%,1.56,6.35,15.4,-7.86,
CN(C)C(=O)CNC(=O)c1cc(Br)c2c(c1)OCCO2,-5.71,8,-2.43,7.31,4.58,4.87,1.56,21.6%,-10.2,7.1,18.5,-4.33,
Cc1cc(C(=O)N2C[C@@H](C(=O)O)[C@H](c3ccccc3C)C2)c(C)o1,-6.29,2.7,4.96,-6.42,-7.92,4.87,-2.23,11.2%,18.7,1.07,3.7,-4.1,
CN(C)CCCNC(=O)c1cc(Br)c2c(c1)OCCO2,-3.75,5.33,-4,10,3.6,-0.54,18.2,6.28%,-10,4.92,18.5,-7.32,
Cc1ccc([C@@H]2CN(S(=O)(=O)C(C)C)C[C@H]2N(C)C)cc1,-6.03,13.5,-2.84,23.9,7.33,-14.6,4.22,-0.258%,-1,3.23,18.5,-8.94,
Cc1ccc(-c2cc(C(=O)NC(C)C(=O)N3CCCCC3)on2)cc1 (configuration not stated),-6.75,13.2,6.88,1.96,4.19,,5.92,34.9% and 32.7% and 30.8%,10.4,2.13,10.4,-6.32,29.4%
CN(Cc1ccccn1)C1CC2(CCN(Cc3cccnc3)CC2)C1,-7.24,13.3,5.22,-6.34,-10,-2.7,0.233,9.6%,10.9,4.25,11.5,-7.41,
CC(C)c1n[nH]c(C(=O)Nc2cc[nH]n2)c1Br,-6.13,5.06,24.9,3.44,-4.25,,-3.8,74% and 65.8% and 74.1%,24.7,-0.493,1.27,-0.338,41.2% and 40.1%
